Assay results reported in PubChem BioAssay AID1159580 (chemical genetic matrix, 2015).
About 2,000 (36%) of roughly 5,500 compounds were called active. About 18% were inconclusive and are not listed. No stated cut-off is given here; in the data, active means normalized growth mostly below about 0.91 (no sharp cut-off); inconclusive means no clear call, values can overlap the other calls; inactive means mostly above about 0.92. This is one part of the list.

Assay: chemical genetic growth profiling, strain panel (AID 1159580);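 further: tested at 20 µM; growth read once vehicle control cultures reached saturation at 30 °C; 1 = growth at the plate median or of vehicle wells; lower values mean less growth of the strain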
Conditions: S. cerevisiae deletion strains, growth OD

Measured: normalized growth

CO/N=C(\C(=O)NC1C(=O)N2C(C(=O)OC(C)OC(C)=O)=C(COC(N)=O)CSC12)c1ccco1 (stereo not given)
inactive: locus YAL021C, strain ccr4, active compounds read low 0.994 | locus YAL026C, strain drs2, active compounds read low 0.996 | locus YAL030W, strain snc1, active compounds read low 0.998 | locus YBL061C, strain skt5, active compounds read low 0.992 | locus YBR009C, strain hhf1, active compounds read low 0.994 | locus YBR023C, strain chs3, active compounds read low 0.988 | locus YBR171W, strain sec66, active compounds read low 0.983 | locus YBR231C, strain swc5, active compounds read low 1 | locus YBR279W, strain paf1, active compounds read low 0.991 | locus YCL011C, strain gbp2, active compounds read low 0.997 | locus YCL016C, strain dcc1, active compounds read low 0.985 | locus YCL061C, strain MRC1, active compounds read low 0.99 | locus YCL069W, strain vba3, active compounds read low 0.989 | locus YCR088W, strain abp1, active compounds read low 0.994 | locus YDL005C, strain med2, active compounds read low 0.985 | locus YDL040C, strain nat1, active compounds read low 0.995 | locus YDR001C, strain nth1, active compounds read low 1 | locus YDR069C, strain doa4, active compounds read low 0.994 | locus YDR137W, strain rgp1, active compounds read low 0.996 | locus YDR159W, strain sac3, active compounds read low 0.996 | locus YDR195W, strain ref2 0.985 | locus YDR297W, strain sur2, active compounds read low 1 | locus YDR334W, strain swr1, active compounds read low 1 | locus YDR335W, strain msn5, active compounds read low 0.996 | locus YDR392W, strain spt3, active compounds read low 0.993 | locus YEL003W, strain gim4, active compounds read low 0.998 | locus YEL037C, strain rad23, active compounds read low 0.997 | locus YEL061C, strain CIN8 (second series), active compounds read low 0.999 | locus YER015W, strain faa2, active compounds read low 1 | locus YER016W, strain bim1, active compounds read low 0.99 | locus YER111C, strain swi4, active compounds read low 0.986 | locus YER155C, strain BEM2 (second series), active compounds read low 0.991 | locus YFR010W, strain ubp6, active compounds read low 0.998 | locus YGL167C, strain pmr1, active compounds read low 0.989 | locus YGL173C, strain kem1, active compounds read low 0.985 | locus YGL227W, strain vid30, active compounds read low 0.981 | locus YGL240W, strain doc1, active compounds read low 1.01 | locus YGL253W, strain hxk2, active compounds read low 1 | locus YHR013C, strain ard1, active compounds read low 0.998 | locus YHR027C, strain rpn1, active compounds read low 0.994 | locus YHR030C, strain SLT2, active compounds read low 1.03 | locus YHR079C, strain IRE1, active compounds read low 1.05 | locus YHR142W, strain chs7, active compounds read low 0.99 | locus YJL092W, strain hpr5, active compounds read low 0.993 | locus YJL095W, strain BCK1 (second series), active compounds read low 0.997 | locus YJL095W, strain BCK1, active compounds read low 1.01 | locus YJL115W, strain asf1, active compounds read low 0.996 | locus YJL129C, strain trk1, active compounds read low 0.987 | locus YJL154C, strain vps35, active compounds read low 1.01 | locus YJL164C, strain tpk1, active compounds read low 0.996 | locus YJL166W, strain qcr8, active compounds read low 0.996 | locus YJL187C, strain SWE1, active compounds read low 1 | locus YJR066W, strain TOR1, active compounds read low 0.989 | locus YKL160W, strain elf1, active compounds read low 0.997 | locus YKR026C, strain gcn3, active compounds read low 0.983 | locus YKR091W, strain srl3, active compounds read low 0.998 | locus YLL001W, strain dnm1, active compounds read low 0.981 | locus YLL026W, active compounds read low 0.991 | locus YLL041C, strain sdh2, active compounds read low 0.993 | locus YLR027C, strain aat2, active compounds read low 0.992 | locus YLR113W, strain HOG1, active compounds read low 1 | locus YLR221C, strain rsa3, active compounds read low 0.995 | locus YLR258W, strain gsy2, active compounds read low 0.995 | locus YLR262C, strain YPT6 (second series), active compounds read low 0.985 | locus YLR320W, strain mms22, active compounds read low 0.986 | locus YLR342W, strain FKS1, active compounds read low 0.988 | locus YLR357W, strain rsc2, active compounds read low 1.02 | locus YLR370C, strain arc18, active compounds read low 0.987 | locus YLR384C, strain iki3, active compounds read low 1 | locus YML120C, strain ndi1, active compounds read low 0.996 | locus YMR058W, strain fet3, active compounds read low 0.996 | locus YMR125W, strain sto1, active compounds read low 0.985 | locus YMR129W, active compounds read low 0.995 | locus YMR205C, strain PFK2, active compounds read low 0.991 | locus YMR231W, strain pep5, active compounds read low 0.989 | locus YNL071W, strain lat1, active compounds read low 1 | locus YNL183C, strain NPR1, active compounds read low 0.99 | locus YNL209W, strain ssb2, active compounds read low 0.995 | locus YNL248C, strain rpa49, active compounds read low 0.987 | locus YNL322C, strain KRE1 (second series), active compounds read low 0.99 | locus YNR049C, strain mso1, active compounds read low 0.992 | locus YOR001W, strain rrp6, active compounds read low 0.999 | locus YOR070C, strain gyp1, active compounds read low 0.929 | locus YOR080W, strain dia2, active compounds read low 1 | locus YOR083W, strain WHI5, active compounds read low 0.996 | locus YOR106W, strain vam3, active compounds read low 0.988 | locus YOR231W, strain MKK1, active compounds read low 1.04 | locus YOR265W, strain rbl2, active compounds read low 0.991 | locus YOR270C, strain vph1, active compounds read low 1 | locus YOR290C, strain snf2, active compounds read low 1 | locus YPL051W, strain arl3, active compounds read low 0.999 | locus YPL078C, strain atp4, active compounds read low 0.995 | locus YPL106C, strain sse1, active compounds read low 0.981 | locus YPL240C, strain hsp82, active compounds read low 0.994 | locus YPL256C, strain CLN2, active compounds read low 1.07
